Columns and labels:
Assay in all cases: log2 ratio of Biotin-Ahx-Ub-VS probe labelling (fragment/DMSO); higher = less target engagement (more negative = stronger competition), active = hit call of the paper (q ≤ 0.05, log2 ratio ≤ -1)
Conditions in all cases: compound concentration: 200 uM; treatment time: 3 h
USP19 = molecular target: T1, USP19 (UniProt O94966)
T1 sequence (whole entry): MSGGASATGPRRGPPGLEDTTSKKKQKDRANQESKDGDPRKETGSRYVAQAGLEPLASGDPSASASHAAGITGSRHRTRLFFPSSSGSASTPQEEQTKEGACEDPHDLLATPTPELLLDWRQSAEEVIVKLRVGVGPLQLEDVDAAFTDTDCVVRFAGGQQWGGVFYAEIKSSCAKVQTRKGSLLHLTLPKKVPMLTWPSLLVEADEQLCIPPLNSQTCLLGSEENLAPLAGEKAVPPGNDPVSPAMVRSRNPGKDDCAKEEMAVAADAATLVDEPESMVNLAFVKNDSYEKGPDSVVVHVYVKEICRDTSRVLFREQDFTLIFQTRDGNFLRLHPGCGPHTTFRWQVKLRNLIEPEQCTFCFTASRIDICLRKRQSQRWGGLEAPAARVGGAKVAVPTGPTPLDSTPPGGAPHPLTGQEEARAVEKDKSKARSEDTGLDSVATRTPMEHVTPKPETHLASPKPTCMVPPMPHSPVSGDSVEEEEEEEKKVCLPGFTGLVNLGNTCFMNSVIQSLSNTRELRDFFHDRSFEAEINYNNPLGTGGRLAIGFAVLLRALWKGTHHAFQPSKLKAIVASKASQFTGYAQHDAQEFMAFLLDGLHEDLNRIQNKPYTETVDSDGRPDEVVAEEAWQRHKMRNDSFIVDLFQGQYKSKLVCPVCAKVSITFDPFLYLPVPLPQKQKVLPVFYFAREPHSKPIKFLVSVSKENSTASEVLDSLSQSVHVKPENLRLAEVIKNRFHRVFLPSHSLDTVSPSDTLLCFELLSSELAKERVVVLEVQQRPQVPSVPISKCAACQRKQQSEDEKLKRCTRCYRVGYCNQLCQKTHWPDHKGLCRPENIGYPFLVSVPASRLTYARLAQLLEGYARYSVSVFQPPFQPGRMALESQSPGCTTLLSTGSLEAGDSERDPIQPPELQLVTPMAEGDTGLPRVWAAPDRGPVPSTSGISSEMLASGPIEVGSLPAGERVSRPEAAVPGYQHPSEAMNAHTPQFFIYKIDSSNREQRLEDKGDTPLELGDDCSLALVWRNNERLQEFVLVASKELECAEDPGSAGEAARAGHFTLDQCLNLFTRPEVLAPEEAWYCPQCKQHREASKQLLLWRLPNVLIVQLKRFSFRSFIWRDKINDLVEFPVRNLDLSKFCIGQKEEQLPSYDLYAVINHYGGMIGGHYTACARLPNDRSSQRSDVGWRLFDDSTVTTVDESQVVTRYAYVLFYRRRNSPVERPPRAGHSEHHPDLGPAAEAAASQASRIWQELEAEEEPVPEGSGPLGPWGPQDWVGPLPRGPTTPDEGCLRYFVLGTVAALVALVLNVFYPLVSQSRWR
Summary of the method: (§1)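 Average log2 ratios of fragment over vehicle were obtained by unpaired t-test from global-median-normalised Spectronaut label-free quantities. Proteins with ≥2 unique peptides were included. HEK293T lysate (495 µg per sample) was treated in triplicate with fragment at 200 µM or vehicle for 3 h, then with Biotin-Ahx-Ub-VS at 0.5 µM final for 1 h, and labelled DUBs were NeutrAvidin-enriched and run by diaPASEF LC-MS/MS.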

USP24 = USP24 (UniProt Q9UPU5)
Summary of the method: as §1

USP25 = molecular target: T2, USP25 (UniProt Q9UHP3)
T2 sequence (whole entry): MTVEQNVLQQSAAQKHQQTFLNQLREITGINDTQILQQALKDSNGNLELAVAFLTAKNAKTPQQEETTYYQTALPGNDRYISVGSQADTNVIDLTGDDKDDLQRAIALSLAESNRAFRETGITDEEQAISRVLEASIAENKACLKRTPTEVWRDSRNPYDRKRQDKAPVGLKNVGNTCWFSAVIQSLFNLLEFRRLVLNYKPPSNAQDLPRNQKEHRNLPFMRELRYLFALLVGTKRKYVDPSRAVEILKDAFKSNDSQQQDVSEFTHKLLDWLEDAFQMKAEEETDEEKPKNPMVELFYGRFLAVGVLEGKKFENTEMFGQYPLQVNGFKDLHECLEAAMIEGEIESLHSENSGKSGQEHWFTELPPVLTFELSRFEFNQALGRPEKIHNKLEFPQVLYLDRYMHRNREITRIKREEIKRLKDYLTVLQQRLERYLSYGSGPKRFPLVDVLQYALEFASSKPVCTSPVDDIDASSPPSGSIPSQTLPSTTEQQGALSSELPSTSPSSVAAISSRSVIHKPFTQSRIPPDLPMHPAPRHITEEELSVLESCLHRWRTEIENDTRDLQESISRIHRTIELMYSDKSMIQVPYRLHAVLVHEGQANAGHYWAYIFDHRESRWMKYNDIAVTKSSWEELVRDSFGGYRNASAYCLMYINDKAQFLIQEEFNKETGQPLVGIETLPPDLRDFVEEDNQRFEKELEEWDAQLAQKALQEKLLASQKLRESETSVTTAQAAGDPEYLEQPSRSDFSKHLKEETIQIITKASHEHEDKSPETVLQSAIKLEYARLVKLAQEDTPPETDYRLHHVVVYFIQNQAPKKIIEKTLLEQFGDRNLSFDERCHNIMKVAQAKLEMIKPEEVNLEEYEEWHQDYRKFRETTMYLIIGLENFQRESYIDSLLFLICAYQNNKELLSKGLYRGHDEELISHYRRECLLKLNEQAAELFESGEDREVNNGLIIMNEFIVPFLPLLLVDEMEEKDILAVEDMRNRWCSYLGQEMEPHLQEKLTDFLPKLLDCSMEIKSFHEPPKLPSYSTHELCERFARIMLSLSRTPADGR
Summary of the method: as §1

USP28 = molecular target: T3, USP28 (UniProt Q96RU2)
T3 sequence (whole entry): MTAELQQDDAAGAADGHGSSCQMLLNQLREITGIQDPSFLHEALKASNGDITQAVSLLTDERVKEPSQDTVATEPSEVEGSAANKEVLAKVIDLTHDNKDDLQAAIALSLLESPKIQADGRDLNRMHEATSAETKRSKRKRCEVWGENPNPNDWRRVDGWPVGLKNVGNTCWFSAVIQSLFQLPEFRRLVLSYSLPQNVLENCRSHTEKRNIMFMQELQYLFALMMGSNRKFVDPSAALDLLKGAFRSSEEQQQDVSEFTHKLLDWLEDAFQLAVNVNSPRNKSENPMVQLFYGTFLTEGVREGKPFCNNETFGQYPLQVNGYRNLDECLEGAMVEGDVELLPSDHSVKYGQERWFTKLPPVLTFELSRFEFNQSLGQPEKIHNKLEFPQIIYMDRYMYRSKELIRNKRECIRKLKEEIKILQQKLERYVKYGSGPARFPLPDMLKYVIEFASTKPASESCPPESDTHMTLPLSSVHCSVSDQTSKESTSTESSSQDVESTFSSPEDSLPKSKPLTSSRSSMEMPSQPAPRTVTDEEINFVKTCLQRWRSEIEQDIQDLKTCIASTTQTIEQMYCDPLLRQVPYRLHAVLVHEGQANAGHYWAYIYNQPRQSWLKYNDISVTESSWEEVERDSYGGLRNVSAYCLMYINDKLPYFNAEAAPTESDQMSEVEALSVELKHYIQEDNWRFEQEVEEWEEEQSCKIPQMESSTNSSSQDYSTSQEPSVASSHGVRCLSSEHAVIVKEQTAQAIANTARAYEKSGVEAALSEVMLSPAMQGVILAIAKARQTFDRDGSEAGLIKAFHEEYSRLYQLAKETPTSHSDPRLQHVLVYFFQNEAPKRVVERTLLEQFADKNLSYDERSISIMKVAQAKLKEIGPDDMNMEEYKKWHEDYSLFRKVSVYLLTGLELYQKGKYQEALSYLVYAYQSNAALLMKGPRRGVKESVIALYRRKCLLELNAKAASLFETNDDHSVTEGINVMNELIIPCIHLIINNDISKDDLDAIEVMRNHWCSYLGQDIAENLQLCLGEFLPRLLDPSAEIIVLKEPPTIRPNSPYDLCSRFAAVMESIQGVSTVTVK
Summary of the method: as §1

Measured: log2 ratio of Biotin-Ahx-Ub-VS probe labelling

USP24, sequence (Q9UPU5 whole entry): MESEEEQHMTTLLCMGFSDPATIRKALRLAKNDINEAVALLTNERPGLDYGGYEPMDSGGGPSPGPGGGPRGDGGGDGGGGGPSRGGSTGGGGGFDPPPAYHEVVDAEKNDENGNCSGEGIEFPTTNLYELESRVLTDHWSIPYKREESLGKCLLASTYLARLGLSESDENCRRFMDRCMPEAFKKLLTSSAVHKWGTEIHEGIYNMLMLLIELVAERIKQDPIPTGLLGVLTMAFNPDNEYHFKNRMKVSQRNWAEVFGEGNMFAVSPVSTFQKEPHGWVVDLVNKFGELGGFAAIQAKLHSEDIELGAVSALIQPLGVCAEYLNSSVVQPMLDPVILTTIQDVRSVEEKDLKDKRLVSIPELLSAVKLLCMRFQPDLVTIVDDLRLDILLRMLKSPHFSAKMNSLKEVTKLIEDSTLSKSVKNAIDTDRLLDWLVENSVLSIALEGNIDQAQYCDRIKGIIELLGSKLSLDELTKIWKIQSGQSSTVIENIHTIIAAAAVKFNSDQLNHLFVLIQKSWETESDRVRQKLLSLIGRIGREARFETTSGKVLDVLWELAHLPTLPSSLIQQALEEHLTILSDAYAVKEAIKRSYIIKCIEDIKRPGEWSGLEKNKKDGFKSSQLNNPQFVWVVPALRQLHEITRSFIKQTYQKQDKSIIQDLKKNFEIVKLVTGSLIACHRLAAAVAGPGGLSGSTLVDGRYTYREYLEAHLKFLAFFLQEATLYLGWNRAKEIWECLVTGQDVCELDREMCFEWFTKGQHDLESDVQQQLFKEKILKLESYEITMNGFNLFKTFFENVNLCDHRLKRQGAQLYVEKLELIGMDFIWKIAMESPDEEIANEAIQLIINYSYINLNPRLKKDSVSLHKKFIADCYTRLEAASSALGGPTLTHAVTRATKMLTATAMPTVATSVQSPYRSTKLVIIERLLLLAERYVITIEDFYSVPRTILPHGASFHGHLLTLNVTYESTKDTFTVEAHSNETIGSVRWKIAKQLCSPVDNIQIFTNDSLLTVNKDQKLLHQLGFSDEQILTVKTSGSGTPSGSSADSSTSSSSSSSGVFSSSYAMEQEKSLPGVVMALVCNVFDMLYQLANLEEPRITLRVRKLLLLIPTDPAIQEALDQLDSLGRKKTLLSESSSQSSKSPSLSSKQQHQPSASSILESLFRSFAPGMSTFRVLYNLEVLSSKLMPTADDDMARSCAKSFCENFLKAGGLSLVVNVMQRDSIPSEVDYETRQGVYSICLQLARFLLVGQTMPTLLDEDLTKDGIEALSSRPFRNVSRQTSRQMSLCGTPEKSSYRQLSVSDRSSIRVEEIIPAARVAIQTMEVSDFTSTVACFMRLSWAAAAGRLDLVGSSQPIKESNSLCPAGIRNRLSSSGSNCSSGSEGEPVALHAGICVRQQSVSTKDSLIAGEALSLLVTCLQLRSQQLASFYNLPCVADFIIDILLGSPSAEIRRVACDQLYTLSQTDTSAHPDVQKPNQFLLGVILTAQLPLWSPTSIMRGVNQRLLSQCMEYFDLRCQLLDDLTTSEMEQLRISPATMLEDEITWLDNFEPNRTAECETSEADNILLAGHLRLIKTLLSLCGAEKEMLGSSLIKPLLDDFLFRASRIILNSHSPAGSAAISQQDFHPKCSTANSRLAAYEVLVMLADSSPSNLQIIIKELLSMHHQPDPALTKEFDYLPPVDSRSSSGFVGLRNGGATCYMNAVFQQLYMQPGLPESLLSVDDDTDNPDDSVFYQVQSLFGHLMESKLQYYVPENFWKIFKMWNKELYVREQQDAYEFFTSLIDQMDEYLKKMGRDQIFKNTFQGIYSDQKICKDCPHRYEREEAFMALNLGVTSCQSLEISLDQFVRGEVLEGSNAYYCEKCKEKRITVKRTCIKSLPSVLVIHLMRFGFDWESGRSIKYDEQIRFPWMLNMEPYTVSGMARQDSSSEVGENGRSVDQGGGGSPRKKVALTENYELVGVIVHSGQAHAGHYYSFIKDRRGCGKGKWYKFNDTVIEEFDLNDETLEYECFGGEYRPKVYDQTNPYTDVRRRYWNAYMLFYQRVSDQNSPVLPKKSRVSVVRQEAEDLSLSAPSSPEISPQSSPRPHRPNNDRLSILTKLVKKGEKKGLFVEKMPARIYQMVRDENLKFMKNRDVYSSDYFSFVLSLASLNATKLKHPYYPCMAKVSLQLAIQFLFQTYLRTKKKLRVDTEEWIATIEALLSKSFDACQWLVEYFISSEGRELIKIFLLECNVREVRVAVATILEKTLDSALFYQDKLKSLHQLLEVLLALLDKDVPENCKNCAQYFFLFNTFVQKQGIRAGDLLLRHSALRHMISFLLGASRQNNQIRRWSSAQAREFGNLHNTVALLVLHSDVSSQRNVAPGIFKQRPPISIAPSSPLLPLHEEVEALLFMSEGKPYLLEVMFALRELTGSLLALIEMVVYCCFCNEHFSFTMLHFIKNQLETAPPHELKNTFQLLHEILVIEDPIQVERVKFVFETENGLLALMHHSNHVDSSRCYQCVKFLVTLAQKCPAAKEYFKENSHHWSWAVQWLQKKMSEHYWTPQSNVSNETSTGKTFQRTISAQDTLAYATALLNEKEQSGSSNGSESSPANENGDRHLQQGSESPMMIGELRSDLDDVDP

O=C(CCl)NC1CCC(C(F)(F)F)CC1 (centres undefined)
inactive: USP19 -0.155 | USP24 -0.771 | USP25 -0.322 | USP28 -0.705

From the supplement of paper PMC11732987, “Enantioselective OTUD7B fragment discovery through chemoproteomics screening and high-throughput optimisation” (Communications Chemistry, 2025)
